Laboratory results reported in PubChem BioAssay AID1159580 (chemical genetic matrix, 2015).
About 2,000 (36%) of roughly 5,500 compounds were called active. Another 18% or so got no clear call; they are omitted. Cut-off read from the data, not from the text of the source: active = normalized growth mostly below about 0.91 (no sharp cut-off); inconclusive = no clear call, values can overlap the other calls; inactive = mostly above about 0.92. The list shows a part of the results.

Experiment: chemical genetic growth profiling, strain panel (AID 1159580);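 note: tested at 20 µM; growth read once vehicle control cultures reached saturation at 30 °C; 1 = growth at the plate median or of vehicle wells; lower values mean less growth of the strain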
Conditions: S. cerevisiae deletion strains, growth OD
[1] = locus YBL105C, strain PKC1, stronger effect = lower value
[2] = locus YBR135W, strain CKS1, stronger effect = lower value
[3] = locus YBR136W, strain MEC1, stronger effect = lower value
[4] = locus YBR160W, strain CDC28, stronger effect = lower value
[5] = locus YDL017W, strain CDC7, stronger effect = lower value
[6] = locus YDL028C, strain MPS1, stronger effect = lower value
[7] = locus YDL108W, strain KIN28, stronger effect = lower value
[8] = locus YDL132W, strain cdc53, stronger effect = lower value
[9] = locus YDL214C, strain PRR2, stronger effect = lower value
[10] = locus YDR052C, strain DBF4, stronger effect = lower value
[11] = locus YDR054C, strain cdc34, stronger effect = lower value
[12] = locus YDR226W, strain ADK1, stronger effect = lower value
[13] = locus YDR477W, strain SNF1, stronger effect = lower value
[14] = locus YER123W, strain YCK3, stronger effect = lower value
[15] = locus YER133W, strain GLC7, stronger effect = lower value
[16] = locus YFL029C, strain CAK1, stronger effect = lower value
[17] = locus YFR003C, strain YPI1, stronger effect = lower value
[18] = locus YFR019W, strain FAB1, stronger effect = lower value
[19] = locus YFR028C, strain CDC14, stronger effect = lower value
[20] = locus YGR040W, strain KSS1, stronger effect = lower value
[21] = locus YGR052W, strain FMP48, stronger effect = lower value
[22] = locus YGR092W, strain DBF2, stronger effect = lower value
[23] = locus YHR030C, strain SLT2, stronger effect = lower value
[24] = locus YHR079C, strain IRE1, stronger effect = lower value
[25] = locus YHR082C, strain KSP1, stronger effect = lower value
[26] = locus YHR205W, strain SCH9, stronger effect = lower value
[27] = locus YIL147C, strain SLN1, stronger effect = lower value
[28] = locus YJL095W, strain BCK1, stronger effect = lower value
[29] = locus YJL128C, strain PBS2, stronger effect = lower value
[30] = locus YJL157C, strain FAR1, stronger effect = lower value
[31] = locus YJR016C, strain ILV3, stronger effect = lower value
[32] = locus YJR066W, strain TOR1 (second series), stronger effect = lower value
[33] = locus YJR066W, strain TOR1, stronger effect = lower value
[34] = locus YKL048C, strain ELM1, stronger effect = lower value
[35] = locus YKL067W, strain YNK1, stronger effect = lower value
[36] = locus YKL101W, strain HSL1, stronger effect = lower value
[37] = locus YKL203C, strain TOR2, stronger effect = lower value
[38] = locus YLR113W, strain HOG1, stronger effect = lower value
[39] = locus YLR133W, strain CKI1, stronger effect = lower value
[40] = locus YLR403W, strain SFP1, stronger effect = lower value
[41] = locus YML070W, strain DAK1, stronger effect = lower value
[42] = locus YMR001C, strain CDC5, stronger effect = lower value
[43] = locus YMR205C, strain PFK2 (second series), stronger effect = lower value
[44] = locus YMR277W, strain FCP1, stronger effect = lower value
[45] = locus YNL006W, strain LST8, stronger effect = lower value
[46] = locus YNL020C, strain ARK1, stronger effect = lower value
[47] = locus YNL161W, strain CBK1, stronger effect = lower value
[48] = locus YNL183C, strain NPR1, stronger effect = lower value
[49] = locus YNL207W, strain RIO2, stronger effect = lower value
[50] = locus YNL222W, strain SSU72, stronger effect = lower value
[51] = locus YNL307C, strain MCK1 (second series), stronger effect = lower value
[52] = locus YOL136C, strain PFK27, stronger effect = lower value
[53] = locus YOR061W, strain CKA2, stronger effect = lower value
[54] = locus YOR119C, strain RIO1, stronger effect = lower value
[55] = locus YOR231W, strain MKK1, stronger effect = lower value
[56] = locus YOR329C, strain SCD5, stronger effect = lower value
[57] = locus YPL031C, strain PHO85, stronger effect = lower value
[58] = locus YPL153C, strain RAD53, stronger effect = lower value
[59] = locus YPL204W, strain HRR25, stronger effect = lower value
[60] = locus YPL209C, strain IPL1, stronger effect = lower value
[61] = locus YPL256C, strain CLN2, stronger effect = lower value
[62] = locus YPR025C, strain CCL1, stronger effect = lower value
[63] = locus YPR106W, strain ISR1, stronger effect = lower value
[64] = locus YPR111W, strain DBF20, stronger effect = lower value
[65] = strain NNK1, stronger effect = lower value
[66] = locus YAR019C, strain CDC15, stronger effect = lower value
[67] = locus YDL101C, strain DUN1, stronger effect = lower value
[68] = locus YFL009W, strain cdc4, stronger effect = lower value
[69] = locus YKL193C, strain SDS22, stronger effect = lower value
[70] = locus YOL078W, strain AVO1, stronger effect = lower value
[71] = strain TSCII, stronger effect = lower value

Measured: normalized growth

O=C(Nc1cc(Cl)cc(Cl)c1)Nc1cc(-c2ccco2)[nH]n1
active: [8] 0.608 | [9] 0.293 | [11] 0.566 | [13] 0.294 | [14] 0.15 | [15] 0.269 | [16] 0.616 | [18] 0.147 | [20] 0.288 | [21] 0.23 | [22] 0.128 | [23] 0.103 | [24] 0.119 | [25] 0.209 | [26] 0.287 | [28] 0.112 | [30] 0.257 | [32] 0.129 | [33] 0.142 | [34] 0.454 | [35] 0.316 | [36] 0.38 | [37] 0.253 | [38] 0.146 | [39] 0.295 | [40] 0.229 | [41] 0.181 | [43] 0.496 | [44] 0.777 | [45] 0.839 | [46] 0.3 | [48] 0.169 | [51] 0.202 | [52] 0.166 | [53] 0.322 | [54] 0.245 | [55] 0.115 | [57] 0.204 | [58] 0.145 | [59] 0.163 | [61] 0.14
inactive: [1] 0.935 | [2] 0.929 | [3] 0.935 | [4] 0.942 | [5] 0.95 | [6] 0.937 | [7] 0.938 | [10] 0.945 | [12] 0.94 | [17] 0.94 | [19] 0.935 | [27] 0.934 | [29] 0.944 | [31] 0.928 | [42] 0.935 | [47] 0.948 | [49] 0.894 | [50] 0.923 | [56] 0.951 | [60] 0.941 | [62] 0.93 | [63] 0.943 | [64] 0.944 | [65] 0.913

O=C(Nc1cc(Cl)cc(Cl)c1)Nc1cc(-c2cccs2)[nH]n1
inactive: [66] 0.957 | [1] 0.97 | [2] 0.958 | [3] 0.972 | [4] 0.959 | [5] 0.971 | [6] 0.964 | [67] 0.972 | [7] 0.97 | [8] 0.949 | [9] 0.826 | [10] 0.978 | [11] 0.95 | [12] 0.973 | [13] 0.85 | [14] 0.712 | [15] 0.864 | [68] 0.956 | [16] 0.956 | [17] 0.964 | [19] 0.967 | [20] 0.816 | [21] 0.916 | [22] 0.686 | [24] 0.734 | [25] 0.733 | [26] 0.796 | [27] 0.967 | [28] 0.739 | [29] 0.982 | [30] 0.849 | [31] 0.948 | [32] 0.8 | [33] 0.762 | [34] 0.89 | [35] 0.854 | [36] 0.861 | [69] 0.958 | [37] 0.872 | [39] 0.851 | [40] 0.806 | [41] 0.815 | [42] 0.965 | [43] 0.88 | [44] 0.959 | [45] 0.955 | [46] 0.854 | [47] 0.959 | [48] 0.772 | [49] 0.949 | [50] 0.957 | [51] 0.744 | [70] 0.954 | [52] 0.763 | [53] 0.891 | [54] 0.906 | [55] 0.817 | [56] 0.962 | [57] 0.791 | [58] 0.739 | [59] 0.669 | [60] 0.958 | [62] 0.963 | [63] 0.953 | [64] 0.947 | [65] 0.948 | [71] 0.961
active: [18] 0.759 | [23] 0.459 | [38] 0.825 | [61] 0.755

S=C(Nc1cc(-c2cccs2)[nH]n1)Nc1ccccc1Cl
inactive: [66] 0.93 | [1] 0.938 | [2] 0.934 | [3] 0.934 | [4] 0.943 | [5] 0.938 | [6] 0.932 | [67] 0.945 | [7] 0.938 | [8] 0.955 | [9] 0.825 | [10] 0.942 | [11] 0.916 | [12] 0.939 | [13] 0.816 | [14] 0.755 | [15] 0.809 | [68] 0.929 | [16] 0.925 | [17] 0.934 | [18] 0.859 | [19] 0.932 | [20] 0.819 | [21] 0.908 | [22] 0.796 | [24] 0.842 | [25] 0.821 | [26] 0.813 | [27] 0.93 | [28] 0.748 | [29] 0.908 | [30] 0.836 | [31] 0.935 | [32] 0.778 | [33] 0.773 | [34] 0.885 | [35] 0.835 | [36] 0.891 | [69] 0.917 | [37] 0.866 | [39] 0.858 | [40] 0.827 | [41] 0.834 | [42] 0.927 | [43] 0.877 | [44] 0.93 | [45] 0.937 | [46] 0.837 | [47] 0.938 | [48] 0.803 | [49] 0.913 | [50] 0.939 | [51] 0.746 | [70] 0.932 | [52] 0.859 | [53] 0.859 | [54] 0.88 | [55] 0.829 | [56] 0.935 | [57] 0.8 | [58] 0.804 | [59] 0.791 | [60] 0.942 | [62] 0.936 | [63] 0.932 | [64] 0.942 | [65] 0.94 | [71] 0.936
active: [23] 0.616 | [38] 0.739 | [61] 0.72
